Measurements as given in PubChem BioAssay.
Active and inactive are the calls of the source.

Key:
[1] = small molecules captured by biotinylated probe aFSTL3 – biochemical, small-molecule microarray, fluorescence 635/667, stem cell growth factor project, primary screen (AID 1064); conditions: higher = more signal;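 also: measures binding of the biotinylated anti-FSTL3 antibody to printed compounds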
[2] = binders from COS7 lysate, DM2A8 probe, primary screen, torsin A project, cell lysate, small-molecule microarray, fluorescence 635/667 (AID 1065); conditions: higher = more signal, COS7 lysate expressing mutant human TOR1A
[3] = small molecules captured by biotinylated probe aFGF2 – biochemical, small-molecule microarray, fluorescence 635/667, stem cell growth factor project, primary screen (AID 1067); conditions: higher = more signal;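 also: measures binding of biotinylated aFGF2 protein to printed compounds on slides; z-score merges feature fluorescence and signal-to-noise across triplicate slides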
[4] = small molecules captured by biotinylated probe aFGF10 – biochemical, small-molecule microarray, fluorescence 635/667, stem cell growth factor project, primary screen (AID 1071); conditions: higher = more signal;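 also: score merges 667 nm spot intensity and signal to noise from triplicate slides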
[5] = target: Neurogenic locus notch homolog protein 2 (Homo sapiens) (UniProt Q04721); assay: small molecules binding Notch2 protein – biochemical, small-molecule microarray, 635 nm fluorescence, stem cell growth factors, primary screen (AID 1073); conditions: higher = more signal
Neurogenic locus notch homolog protein 2 (Homo sapiens), sequence (Q04721 whole entry, looked up, canonical isoform): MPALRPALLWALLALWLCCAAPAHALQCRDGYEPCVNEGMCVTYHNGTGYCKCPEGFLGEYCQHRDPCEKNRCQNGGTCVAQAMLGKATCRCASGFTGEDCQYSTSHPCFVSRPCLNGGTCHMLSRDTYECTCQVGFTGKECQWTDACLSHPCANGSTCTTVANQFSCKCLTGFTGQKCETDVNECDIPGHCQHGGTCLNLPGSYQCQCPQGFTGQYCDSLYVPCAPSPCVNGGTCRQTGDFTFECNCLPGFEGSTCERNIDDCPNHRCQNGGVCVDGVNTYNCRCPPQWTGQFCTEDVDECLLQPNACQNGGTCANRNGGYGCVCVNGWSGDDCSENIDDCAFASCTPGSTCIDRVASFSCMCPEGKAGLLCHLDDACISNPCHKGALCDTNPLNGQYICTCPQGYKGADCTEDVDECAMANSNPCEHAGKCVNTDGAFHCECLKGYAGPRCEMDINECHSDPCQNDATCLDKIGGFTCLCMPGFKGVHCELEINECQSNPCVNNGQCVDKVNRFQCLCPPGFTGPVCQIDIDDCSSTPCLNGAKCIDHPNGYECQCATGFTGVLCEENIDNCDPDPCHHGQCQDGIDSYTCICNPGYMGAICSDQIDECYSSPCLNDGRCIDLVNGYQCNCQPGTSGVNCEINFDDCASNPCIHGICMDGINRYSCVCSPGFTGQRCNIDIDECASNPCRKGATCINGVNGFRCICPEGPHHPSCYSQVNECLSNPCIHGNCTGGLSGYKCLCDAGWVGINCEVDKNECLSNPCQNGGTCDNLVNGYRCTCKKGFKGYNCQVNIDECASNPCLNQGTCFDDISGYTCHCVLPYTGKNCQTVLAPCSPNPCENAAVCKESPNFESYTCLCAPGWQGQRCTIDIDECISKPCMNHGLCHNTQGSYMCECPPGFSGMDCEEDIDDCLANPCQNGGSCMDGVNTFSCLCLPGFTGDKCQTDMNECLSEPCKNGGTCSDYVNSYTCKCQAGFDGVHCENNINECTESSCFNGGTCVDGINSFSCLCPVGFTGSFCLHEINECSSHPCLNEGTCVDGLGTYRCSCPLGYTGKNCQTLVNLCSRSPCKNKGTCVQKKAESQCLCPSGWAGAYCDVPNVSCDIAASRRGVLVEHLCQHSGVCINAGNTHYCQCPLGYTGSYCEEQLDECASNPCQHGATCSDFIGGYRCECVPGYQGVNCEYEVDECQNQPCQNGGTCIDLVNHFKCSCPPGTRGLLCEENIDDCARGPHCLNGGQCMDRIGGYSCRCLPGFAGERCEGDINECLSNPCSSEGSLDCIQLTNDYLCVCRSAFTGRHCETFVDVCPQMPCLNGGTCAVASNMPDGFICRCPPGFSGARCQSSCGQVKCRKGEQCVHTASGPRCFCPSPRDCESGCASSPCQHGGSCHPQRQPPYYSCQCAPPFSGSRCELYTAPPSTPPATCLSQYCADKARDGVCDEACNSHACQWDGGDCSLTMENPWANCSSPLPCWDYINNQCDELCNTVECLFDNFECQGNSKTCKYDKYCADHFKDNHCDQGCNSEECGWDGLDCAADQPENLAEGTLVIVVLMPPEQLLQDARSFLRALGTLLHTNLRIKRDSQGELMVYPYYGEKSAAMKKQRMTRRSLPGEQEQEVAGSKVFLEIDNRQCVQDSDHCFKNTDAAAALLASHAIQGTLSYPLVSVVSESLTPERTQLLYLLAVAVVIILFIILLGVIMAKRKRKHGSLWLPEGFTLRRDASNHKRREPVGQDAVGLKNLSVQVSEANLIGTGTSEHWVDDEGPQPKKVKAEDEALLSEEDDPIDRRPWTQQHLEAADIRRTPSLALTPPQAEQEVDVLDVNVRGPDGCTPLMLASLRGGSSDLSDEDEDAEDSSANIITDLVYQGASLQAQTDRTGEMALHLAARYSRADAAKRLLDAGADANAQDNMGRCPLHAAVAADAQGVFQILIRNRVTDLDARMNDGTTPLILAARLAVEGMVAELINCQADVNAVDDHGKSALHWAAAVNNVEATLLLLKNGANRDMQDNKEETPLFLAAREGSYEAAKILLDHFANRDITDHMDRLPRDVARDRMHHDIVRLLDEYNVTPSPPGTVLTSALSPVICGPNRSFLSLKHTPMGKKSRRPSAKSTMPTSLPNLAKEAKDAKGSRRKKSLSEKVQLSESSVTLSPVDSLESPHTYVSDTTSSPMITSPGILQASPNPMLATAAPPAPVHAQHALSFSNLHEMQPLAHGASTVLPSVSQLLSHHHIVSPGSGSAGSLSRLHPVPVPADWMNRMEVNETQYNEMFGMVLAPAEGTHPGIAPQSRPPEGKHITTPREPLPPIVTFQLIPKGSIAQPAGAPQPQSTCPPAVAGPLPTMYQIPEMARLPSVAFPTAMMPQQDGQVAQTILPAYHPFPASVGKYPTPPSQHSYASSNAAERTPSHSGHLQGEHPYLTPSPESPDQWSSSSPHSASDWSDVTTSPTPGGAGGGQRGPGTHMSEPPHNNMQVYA

[6] = target: Pro-neuregulin-1, membrane-bound isoform (Homo sapiens) (UniProt Q02297); assay: small molecules binding neuregulin-1 protein – biochemical, small-molecule microarray, fluorescence 635/667, psychiatric disease protein project, primary screen (AID 1075); conditions: NRG1 binding, 635 nm fluorescence, higher = more signal;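 also: score combines 667 nm spot fluorescence with signal to noise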
[7] = system: Neuregulin-1 EGF-like domain; assay: small molecules binding NRG1 EGF domain – biochemical, small-molecule microarray, 635 nm fluorescence, primary screen (AID 1081); conditions: higher = more signal;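 also: binding of the protein to compounds printed on small-molecule microarray slides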
[8] = FRG1 expression reporter modulators in myotubes – cell-based, C2C12 myotubes, firefly/Renilla luciferase, luminescence, FRG1 inhibition for FSHD, primary screen (AID 1084); conditions: FRG1 promoter luciferase, higher = more signal, called active from +8 up or from −8 down
[9] = small molecules captured by biotinylated probe aFST – biochemical, small-molecule microarray, fluorescence 635/667, stem cell growth factor project, primary screen (AID 1086); conditions: higher = more signal;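 also: score merges 667 nm fluorescence with signal-to-noise of each printed compound spot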
[10] = binders of probe aHhip on microarray, primary screen, stem cell growth factor project, biochemical, small-molecule microarray, fluorescence 635/667 (AID 1087); conditions: higher = more signal;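 also: score merges spot fluorescence at 667nm with spot signal to noise ratio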
[11] = system: PRMT1 (protein arginine N-methyltransferase 1); assay: small molecules binding arginine methyltransferase PRMT1 – biochemical, small-molecule microarray, 635 nm fluorescence, primary screen (AID 1088); conditions: higher = more signal;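 also: binding of Prmt1 protein to compounds spotted on small-molecule microarray slides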
[12] = growth effects on S. cerevisiae YJM789 – YJM789 clinical isolate, OD600, 24 h, basal, primary screen (AID 1089); conditions: higher = more signal, called active from +8 up or from −8 down;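 also: growth of clinical yeast isolate S. cerevisiae YJM 789 seeded 1000 cells per well; test concentration not given here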
[13] = S. pombe growth modifiers, basal conditions – strain 972, OD600, 24 h, no modulator, primary screen (AID 1090);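 also: basal condition with compound alone and no growth modifier present; test concentration not given here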; conditions: S. pombe 972 growth, higher = more signal, called active from +8 up or from −8 down
[14] = budding yeast growth modifiers under rapamycin – strain BY4716, OD600, 96 h, primary screen (AID 1091); also: test concentration not given here; conditions: S. cerevisiae BY4716 + rapamycin, higher = more signal, called active from +8 up or from −8 down
[15] = target: Torsin-1A-interacting protein 2 (Homo sapiens) (UniProt Q8NFQ8); assay: small molecules binding lysate-expressed LULL1 – cell lysate, human LULL1 lysate, 635/667 nm fluorescence, primary screen (AID 1092); conditions: small-molecule microarray, hLULL1 lysate binding, 635 nm fluorescence; higher = more signal;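 also: probe is lysate of COS7 cells overexpressing human LULL1; score merges per-feature 667 nm fluorescence with signal-to-noise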
[16] = optical density change of DRC41 E. coli – strain DRC41, OD650, 24 h, E. coli filamentation project, primary screen (AID 1093);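 also: MC1000 strain lacking acrAB efflux and sulA so SOS filamentation is blocked; test concentration not given here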; conditions: E. coli DRC41 growth, higher = more signal, called active from +8 up or from −8 down
[17] = probe aLefty2 binding to arrayed compounds – biochemical, biotinylated probe, 635/667 nm fluorescence, primary screen (AID 1094); conditions: small-molecule microarray, higher = more signal;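 also: score merges spot fluorescence near 667 nm with spot signal-to-noise ratio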
[18] = system: Noggin (protein binding on small-molecule microarray); assay: small molecules binding Noggin protein – biochemical, 635/667 nm fluorescence, primary screen (AID 1095); conditions: 635 nm fluorescence, higher = more signal;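 also: score merges 667 nm feature fluorescence with signal to noise over triplicate slides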
[19] = target: Neurogenic locus notch homolog protein 3 (Homo sapiens) (UniProt Q9UM47); assay: small molecules binding NOTCH3 protein – biochemical, 635/667 nm fluorescence, primary screen (AID 1096); conditions: small-molecule microarray, 635 nm fluorescence, higher = more signal
Neurogenic locus notch homolog protein 3 (Homo sapiens), sequence (Q9UM47 whole entry, looked up): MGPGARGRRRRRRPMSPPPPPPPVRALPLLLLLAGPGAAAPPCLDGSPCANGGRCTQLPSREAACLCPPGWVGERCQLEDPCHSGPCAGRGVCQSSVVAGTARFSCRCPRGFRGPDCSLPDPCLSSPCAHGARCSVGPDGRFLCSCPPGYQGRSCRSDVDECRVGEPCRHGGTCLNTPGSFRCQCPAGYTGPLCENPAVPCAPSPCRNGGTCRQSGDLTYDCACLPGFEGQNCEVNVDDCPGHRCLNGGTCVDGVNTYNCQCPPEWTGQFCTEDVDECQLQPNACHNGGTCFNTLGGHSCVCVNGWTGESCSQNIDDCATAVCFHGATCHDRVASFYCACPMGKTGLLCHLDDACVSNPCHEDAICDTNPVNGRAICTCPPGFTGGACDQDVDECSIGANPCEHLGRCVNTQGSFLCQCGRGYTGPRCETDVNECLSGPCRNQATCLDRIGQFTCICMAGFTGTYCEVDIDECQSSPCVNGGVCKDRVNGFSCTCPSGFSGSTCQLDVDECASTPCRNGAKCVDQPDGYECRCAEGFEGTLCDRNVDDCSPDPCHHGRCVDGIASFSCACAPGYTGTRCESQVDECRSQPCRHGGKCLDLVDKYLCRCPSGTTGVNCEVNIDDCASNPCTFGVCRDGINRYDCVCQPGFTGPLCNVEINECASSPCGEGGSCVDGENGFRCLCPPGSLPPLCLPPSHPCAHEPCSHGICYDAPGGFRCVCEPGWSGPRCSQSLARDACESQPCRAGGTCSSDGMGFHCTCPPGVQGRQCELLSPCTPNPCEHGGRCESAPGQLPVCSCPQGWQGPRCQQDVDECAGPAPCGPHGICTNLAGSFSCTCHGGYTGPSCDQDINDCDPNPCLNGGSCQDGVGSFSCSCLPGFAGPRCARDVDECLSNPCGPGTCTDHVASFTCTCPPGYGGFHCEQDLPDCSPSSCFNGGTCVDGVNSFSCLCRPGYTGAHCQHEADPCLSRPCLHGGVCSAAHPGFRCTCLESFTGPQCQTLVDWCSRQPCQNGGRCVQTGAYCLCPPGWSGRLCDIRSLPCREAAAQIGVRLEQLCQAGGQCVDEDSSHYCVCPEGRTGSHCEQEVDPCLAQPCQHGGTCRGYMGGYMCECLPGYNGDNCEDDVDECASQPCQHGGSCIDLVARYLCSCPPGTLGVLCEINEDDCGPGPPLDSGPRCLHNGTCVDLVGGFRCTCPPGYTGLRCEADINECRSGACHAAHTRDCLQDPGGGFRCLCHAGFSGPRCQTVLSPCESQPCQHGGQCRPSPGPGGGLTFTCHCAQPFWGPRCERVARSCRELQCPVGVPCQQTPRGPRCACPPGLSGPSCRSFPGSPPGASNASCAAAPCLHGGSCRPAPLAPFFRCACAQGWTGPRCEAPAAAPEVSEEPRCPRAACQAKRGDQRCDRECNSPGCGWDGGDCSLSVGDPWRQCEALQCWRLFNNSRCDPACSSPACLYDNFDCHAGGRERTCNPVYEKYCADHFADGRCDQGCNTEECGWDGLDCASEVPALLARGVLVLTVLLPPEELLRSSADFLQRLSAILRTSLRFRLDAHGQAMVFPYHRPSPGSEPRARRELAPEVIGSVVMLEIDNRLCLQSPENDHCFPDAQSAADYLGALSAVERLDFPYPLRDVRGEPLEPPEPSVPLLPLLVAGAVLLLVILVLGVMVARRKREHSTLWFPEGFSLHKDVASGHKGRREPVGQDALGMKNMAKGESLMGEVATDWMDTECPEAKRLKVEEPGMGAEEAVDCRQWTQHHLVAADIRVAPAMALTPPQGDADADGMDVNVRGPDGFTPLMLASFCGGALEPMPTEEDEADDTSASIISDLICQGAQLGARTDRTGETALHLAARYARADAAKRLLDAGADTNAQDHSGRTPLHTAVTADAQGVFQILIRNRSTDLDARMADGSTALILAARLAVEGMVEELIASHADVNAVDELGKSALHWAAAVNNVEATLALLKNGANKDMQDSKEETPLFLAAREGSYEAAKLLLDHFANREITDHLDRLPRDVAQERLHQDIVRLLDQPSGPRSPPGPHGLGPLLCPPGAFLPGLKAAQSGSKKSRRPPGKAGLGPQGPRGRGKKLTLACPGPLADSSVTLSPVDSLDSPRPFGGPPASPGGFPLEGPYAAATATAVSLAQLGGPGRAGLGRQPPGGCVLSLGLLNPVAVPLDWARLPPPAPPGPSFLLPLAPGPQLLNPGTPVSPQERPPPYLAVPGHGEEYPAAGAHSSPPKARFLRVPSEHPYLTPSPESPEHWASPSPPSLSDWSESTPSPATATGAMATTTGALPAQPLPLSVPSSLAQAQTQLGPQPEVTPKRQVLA

[20] = probe aEGFR binding to arrayed compounds – biochemical, biotinylated probe, 635/667 nm fluorescence, primary screen (AID 1097); conditions: small-molecule microarray, higher = more signal;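 also: probe is a biotinylated anti-EGFR antibody binding compounds printed on slides; score combines fluorescence near 667 nm and signal to noise of each spot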

Structure (SMILES)	composite z-score [1]	composite z-score [2]	composite z-score [3]	composite z-score [4]	composite z-score [5]	composite z-score [6]	composite z-score [7]	z-score [8]	composite z-score [9]	composite z-score [10]	composite z-score [11]	z-score [12]	z-score [13]	z-score [14]	composite z-score [15]	z-score [16]	composite z-score [17]	composite z-score [18]	composite z-score [19]	composite z-score [20]
CON=C(C)CCN1CCCCc2nc(C)c(C)cc21	0.367	1.01	0.0121	0.241	0.133	0.525	0.93	0.997 (inactive)	0.437	-0.0296	0.46	-0.114 (inactive)	-0.0037 (inactive)	-0.508 (inactive)	0.799	0.165 (inactive)	0.0945	0.572	0.397	0.0978
CO[C@H]1COC(=O)[C@H](C)COC(=O)[C@H](C)NC(=O)CC=C[C@H]1C	-0.874	1.28	-0.145	0.37	0.127	-0.575	0.887	-0.592 (inactive)	0.0261	0.124	1.34	-0.301 (inactive)	-0.296 (inactive)	-0.253 (inactive)	0.449	0.828 (inactive)	-0.166	1.29	0.696	-0.122
Cc1ccc(C(C)C)n1C(=O)OC(C)(C)C	-0.504	0.166	-0.0621	0.357	0.404	-0.199	0.477	-1.08 (inactive)	-0.3	0.0749	0.0565	-0.923 (inactive)	-0.817 (inactive)	-0.665 (inactive)	0.345	-0.315 (inactive)	-0.138	0.535	0.915	-0.0549
CCOC(=O)[C@H](CC(C)C)NC(=O)CCC1CC(OC(=O)NCCc2ccc(F)cc2)CC2(CCCC(COC(=O)NCc3cccc(C(F)(F)F)c3)O2)O1 (stereo not given in full)	-0.17	0.13	-0.0924	0.983	1.14	0.806	1.16	-0.0179 (inactive)	-0.0518	-0.0102	1.49	0.643 (inactive)	0.58 (inactive)	0.603 (inactive)	1.6	1.05 (inactive)	-0.103	0.584	0.722	0.0199
CCOC(=O)[C@H](Cc1ccccc1)NC(=O)CCC1CC(OC(=O)NCc2cccc3ccccc23)CC2(CCCC(COC(=O)NCCc3ccccc3OC)O2)O1 (stereo not given in full)	-0.568	0.0631	-0.0538	0.586	0.967	0.341	1.02	1.37 (inactive)	0.327	0.0623	1.4	0.105 (inactive)	0.503 (inactive)	0.296 (inactive)	1.95	-0.164 (inactive)	0.0108	0.591	0.819	-0.0396
CON=C(C)CCN1CCc2nc(-c3ccccc3)c(-c3ccccc3)cc2C1	-0.262	-0.052	-0.128	-0.149	0.195	0.387	-0.961	0.953 (inactive)	0.0046	-0.201	0.0214	-1.08 (inactive)	-17.2 (active)	-3.67 (inactive)	-0.919	1.69 (inactive)	-0.0699	0.107	0.556	-0.158
CSCC[C@@H]1NC(=O)CC=C[C@@H](C)COC(=O)[C@H](C)COC1=O	-1.1	2.81	-0.355	-1.11	-0.979	-1.94	-0.169	-1.13 (inactive)	-0.242	0.487	1.53	-2.12 (inactive)	-1.99 (inactive)	-0.894 (inactive)	-0.265	0.453 (inactive)	-0.295	2.11	0.883	0.702
COc1ccc(COC(=O)NN=C2C[C@@H](O)[C@@H](O)[C@@H]3[C@@H]4C(=O)N(Cc5ccc6c(c5)OCO6)C(=O)[C@@H]4CC[C@H]23)cc1	1.62	-0.197	-0.0269	-0.0605	-0.546	-0.393	-0.282	1.02 (inactive)	0.648	0.0373	0.041	1.13 (inactive)	0.713 (inactive)	-0.369 (inactive)	0.259	0.434 (inactive)	0.475	-0.961	-0.523	-0.194
CC(C)=NO[C@H](C)c1cn([C@@H]2COC[C@H]2O)nn1	-0.517	-0.276	-0.163	0.517	0.712	0.0493	0.305	-0.807 (inactive)	0.362	-0.0618	0.629	-0.173 (inactive)	-1.02 (inactive)	0.127 (inactive)	0.242	0.132 (inactive)	-0.0936	0.683	0.562	0.0102
COC(=O)[C@H](C)NC(=O)CC=C[C@@H](C)[C@@H]1C=C[C@H](O)[C@@H](CO)O1	-0.636	0.677	-0.134	0.538	0.0931	-0.419	0.655	0.439 (inactive)	0.258	-0.0645	0.854	0.351 (inactive)	0.245 (inactive)	0.358 (inactive)	0.248	1.02 (inactive)	-0.0381	1.34	0.873	0.241
CO[C@H]1COC(=O)[C@H](C)COC(=O)[C@@H](OCc2ccccc2)C=C[C@@H]1C	-0.411	0.0756	-0.178	0.0844	-0.501	-0.319	-0.365	-0.224 (inactive)	1.27	0.449	0.855	0.138 (inactive)	-1.28 (inactive)	-0.876 (inactive)	-0.198	0.554 (inactive)	-0.241	1	-0.732	-0.188
O=C1[C@H]2[C@H]3[C@H](O)[C@H](O)CC(=NO[C@@H]4O[C@H](CO)[C@@H](O)[C@H](O)[C@H]4O)[C@@H]3CC[C@H]2C(=O)N1c1cccc(Oc2ccccc2)c1	-0.309	0.21	-0.125	0.649	0.628	0.495	1.02	0.423 (inactive)	0.365	0.0373	-0.175	-0.603 (inactive)	0.275 (inactive)	0.0506 (inactive)	0.879	0.364 (inactive)	-0.028	0.672	0.449	0.0102
Cc1cc(C)c(-c2cc([C@H](C)ON=C[C@@H](C)[C@H](OCc3ccccc3)C(C)C)on2)c(C)c1	-0.355	0.298	-0.0901	0.0823	-0.637	-0.529	-1.22	0.239 (inactive)	-0.342	0.0505	-0.903	0.0494 (inactive)	0.217 (inactive)	0.817 (inactive)	-0.91	-0.461 (inactive)	0.0469	0.481	0.0065	-0.067
CO[C@@H]1COC(=O)[C@H](COCc2ccccc2)NC(=O)CC=C[C@@H](C)[C@H](OC)COC(=O)[C@@H](C)NC(=O)CC=C[C@H]1C	-0.459	1.36	-0.191	-0.632	-0.45	-0.637	-0.826	0.696 (inactive)	-0.0711	0.0139	1.39	0.203 (inactive)	-0.536 (inactive)	0.55 (inactive)	-1.07	1.52 (inactive)	-0.147	1.16	-0.0488	-0.166
O=C1[C@H]2[C@H]3[C@H](O)[C@H](O)CC(=NOC[C@@H](O)COCc4ccco4)[C@@H]3CC[C@H]2C(=O)N1C1CCCCC1	-0.679	2.04	-0.16	-0.357	0.0224	-0.459	1.2	0.219 (inactive)	-0.045	0.235	1.39	1.61 (inactive)	-0.0798 (inactive)	-0.133 (inactive)	1.25	0.61 (inactive)	-0.061	1.75	0.437	0.0583
CC(C)[C@@H](OCc1ccccc1)[C@H](C)CON=C1[C@H]2CCn3c(=O)n(-c4ccccc4)c(=O)n3[C@H]2[C@H](O)[C@@H]2O[C@H]12	-0.375	0.616	0.0362	0.84	0.541	0.246	0.218	-0.157 (inactive)	0.369	-0.126	0.462	-1.48 (inactive)	-7.06 (inactive)	-0.882 (inactive)	1.56	0.222 (inactive)	-0.0063	0.439	0.597	-0.067
CC(=O)OC[C@H]1O[C@H](C#CCCc2ccccc2)C=C[C@@H]1OC(C)=O	-0.692	0.271	-0.0732	0.335	0.445	1.22	0.543	0.0903 (inactive)	0.302	0.0053	0.374	0.664 (inactive)	-2.4 (inactive)	-0.116 (inactive)	1.38	0.396 (inactive)	0.0092	0.57	0.341	-0.021
C[C@@H](c1ccccc1)N1C(=O)[C@H]2[C@H]3[C@H](O)[C@H](O)CC(=NOCc4ccccc4)[C@@H]3CC[C@H]2C1=O	1.67	-0.0647	-0.0203	0.0018	-0.578	-0.258	-0.521	0.717 (inactive)	0.401	-0.0672	-0.246	0.855 (inactive)	-0.293 (inactive)	0.512 (inactive)	0.379	-0.125 (inactive)	0.408	-0.29	-0.551	-0.203
COc1cccc([C@H]2Oc3ccc(OC)cc3C(=NOCC[C@@H]3C=C[C@H](OC(C)=O)[C@@H](COC(C)=O)O3)[C@@H]2O)c1	-0.478	0.459	-0.017	0.577	0.895	1.28	0.773	1.52 (inactive)	0.366	-0.21	0.829	0.243 (inactive)	0.594 (inactive)	0.0357 (inactive)	1	0.677 (inactive)	-0.0769	0.475	0.647	0.0281
C=CC[C@@H]1C=C[C@H](ON=C(C)CCN2CCCc3nc(C)c(C)cc32)[C@@H](CO)O1	0.886	1.26	0.208	0.435	0.945	-0.387	0.83	1.67 (inactive)	1.48	1.31	1.4	-0.367 (inactive)	0.323 (inactive)	-0.184 (inactive)	0.644	1.05 (inactive)	0.475	1.09	0.946	0.142
